Screening data deposited in PubChem by National Center for Advancing Translational Sciences (NCATS).
The list is not random: actives were taken first. Their share in the collection is about 0.43%.
aGal spleen mod: qHTS Assay for Inhibitors and Activators of Human alpha-Galactosidase From Spleen Homogenate | human spleen homogenate, 4MU-alpha-Gal fluorescence, 40 min | 240,000 compounds, 0.008% hits | Potency, µM (doses to about 80 µM), usual class: inhibitors | Alpha-galactosidase A (Homo sapiens), P06280
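Human spleen homogenate (1 ug) as enzyme source, 4-methylumbelliferyl-alpha-D-galactopyranoside 1 mM final, citrate/phosphate pH 5.0 with 0.01% Tween-20. Compounds 40 min at 37C, NaOH/glycine stop; fluorescence Ex 365/Em 440, Hill-fit AC50.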
GAA glycogen mod: qHTS Assay for Inhibitors and Activators of Human alpha-Glucosidase Cleavage of Glycogen. Lysosomal alpha-glucosidase (Homo sapiens), P10253. recombinant GAA, glycogen substrate, Amplex Red glucose oxidase fluorescence. Potency, µM (doses to about 76.4 µM), actives largely listed as inhibitors. 300,000 compounds, 0.38% hits. AID 2100, 2009;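 further: the screen sought inhibitors and activators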
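Recombinant human enzyme (4 nM); glycogen substrate; 37 C, 40 min, pH 5.0. Readout: coupled glucose oxidase/Amplex Red fluorescence.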
GAA inh: qHTS Assay for Inhibitors of Human alpha-Glucosidase as a Potential Chaperone Treatment of Pompe Disease; Lysosomal alpha-glucosidase (Homo sapiens), P10253; 200,000 compounds, 0.005% hits; Potency, µM (top dose mostly 76.9 µM), most hits filed as inhibitors; purified human GAA, 4-MU-alpha-glucoside fluorescence
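Human alpha-glucosidase, 4 nM, pre-mixed with test compounds before 400 uM 4-methylumbelliferyl substrate; 20 min room temperature at pH 5.0. Fluorescence read after pH 10 stop; AC50 values from Hill-equation fits.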
GLA inh pH 4.5: qHTS Assay for Inhibitors of Human alpha-Galactosidase at pH 4.5; Alpha-galactosidase A (Homo sapiens), P06280; purified enzyme, 4-MU-alpha-Gal fluorescence, pH 4.5; activity change, negative = inhibition, % at 105 µM; 230,000 tested, under 10 active; AID 1467, 2008
Target sequence (P06280 whole entry, looked up): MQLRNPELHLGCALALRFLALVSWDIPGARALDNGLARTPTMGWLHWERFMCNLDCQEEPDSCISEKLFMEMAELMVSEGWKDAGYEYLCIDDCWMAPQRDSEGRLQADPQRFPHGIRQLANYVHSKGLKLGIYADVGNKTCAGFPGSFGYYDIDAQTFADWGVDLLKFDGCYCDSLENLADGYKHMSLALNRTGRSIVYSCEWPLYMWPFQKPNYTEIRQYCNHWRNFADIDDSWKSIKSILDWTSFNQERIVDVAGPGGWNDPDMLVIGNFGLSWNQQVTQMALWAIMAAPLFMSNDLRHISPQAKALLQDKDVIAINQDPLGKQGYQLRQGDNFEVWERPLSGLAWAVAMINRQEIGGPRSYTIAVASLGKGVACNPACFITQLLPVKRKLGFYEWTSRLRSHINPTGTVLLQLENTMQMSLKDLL
N370S GC mod: qHTS Assay for Inhibitors and Activators of N370S glucocerebrosidase as a Potential Chaperone Treatment of Gaucher Disease; N370S GC spleen homogenate, 4MU-glucoside fluorescence; Potency, µM (titrated, usually from 59.4 µM), usual class: inhibitors; 330,000 compounds, 0.092% hits
GAA spleen mod: qHTS Assay for Inhibitors and Activators of Human alpha-Glucosidase From Spleen Homogenate; Lysosomal alpha-glucosidase (Homo sapiens), P10253; human spleen homogenate, 4-MU-alpha-glucoside fluorescence; Potency, µM (highest dose often 79.9 µM), hits mostly inhibitors; 240,000 compounds, 0.006% hits; AID 2112, 2009
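Human spleen homogenate (1 ug) with 4-methylumbelliferyl-alpha-D-glucopyranoside (1 mM final) in 50 mM citrate/phosphate pH 5.0, 0.01% Tween-20; 40 min at 37 C. Stopped at pH 10; 4-MU fluorescence Ex 365/Em 440 nm; AC50 by Hill fit.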
Hits are given with their value; i = inactive; ? = inconclusive; nt = no result shown; ! = not confirmed by another sample; [ ] = another dose, or the depositor's remark. The call rests on the fitted dose curve; in most records, active means well fitted curve in the direction sought with a large enough effect; inconclusive means small, poorly fitted or top-dose-only effect, or another doubt; inactive means no such curve, though single readings can be large; an effect the other way counts as inactive or inconclusive.

SMILES	aGal spleen mod	GAA glycogen mod	GAA inh	GLA inh pH 4.5	N370S GC mod	GAA spleen mod
O=C(N/N=C/C1CC=CCC1)c1cc(Br)ccc1O (centres undefined)	i	?	i	i	i	i
Cc1cc(C)c2c(-n3cccc3)c(C(=O)NNS(=O)(=O)c3ccc(Br)cc3)sc2n1	i	17.8µM	i	i	?	i
CCOc1ccc(Nc2nc(Cc3nnc(SCC(=O)NCc4ccco4)n3CC)cs2)cc1	i	18µM	i	i	i	i
O=C(CC(c1ccccc1)c1cc(Br)ccc1O)NCCCN1CCOCC1 (centres undefined)	nt	i	nt	nt	i	nt
CCOc1cccc(C(=O)Nc2ccc3oc(Cc4ccc(Cl)cc4)nc3c2)c1	i	i	i	i	nt	i
CC(=O)c1cc2c(O)c(O)ccc2o1	i	31µM	i	i	i	i
COc1ccc(-n2c(=O)c3c4c(sc3n(Cc3ccc(F)cc3)c2=O)CN(C(C)=O)CC4)c(OC)c1	nt	56µM	nt	nt	nt	nt
CCCCc1cc(=O)oc2cc(OCC(=O)NCCN3CCOCC3)c(Cl)cc12	nt	i	nt	nt	i	nt
COc1ccc(-c2nc3ncccn3c2Nc2ccc3c(c2)OCCO3)cc1	i	?	i	i	i	i
CCOC(=O)C1=C(c2ccccc2)Nc2c(c(=O)n(C)c(=O)n2C)C1c1ccc(O)c(OC)c1 (centres undefined)	i	32µM	i	i	i	i
O=C(/C=C/c1ccc(O)cc1)c1ccc(O)cc1O	i	i	i	i	1.8µM!	i
Cc1ccc(NC(=O)CCS(=O)(=O)c2ccccc2)cc1S(=O)(=O)N1CCCCCC1	nt	nt	nt	nt	i	nt
Cc1cc(C)cc(N(CC(=O)NC2CCCCCC2)S(=O)(=O)c2c(C)[nH]c(=O)[nH]c2=O)c1	i	i	nt	i	0.708µM	i
CC(=O)Oc1cc2oc(=O)cc(C)c2cc1OC(C)=O	?	7.88µM	?	?	?	?
Cc1cc(C)c2c(-n3cccc3)c(C(=O)NNS(=O)(=O)c3ccccc3)sc2n1	i	?	i	i	i	i
COc1ccccc1C(=O)Oc1cc(C)[nH]c(=O)c1[N+](=O)[O-]	i	i	i	i	i	i
O=C(O)/C=C\c1ccc(O)c(O)c1	i	nt	nt	i	i	i
COc1cccc(C2=Nn3c(nnc3-c3ccccc3C)SC2)c1	i	nt	nt	nt	i	i
CC1(C)S[C@@H]2[C@H](NC(=O)[C@@H](N)c3ccccc3)C(=O)N2[C@H]1C(=O)O[C@H]1OC(=O)c2ccccc21	i	nt	nt	i	i	i
COc1ccccc1N/N=C/c1c(CO)cnc(C)c1O	i	3.2µM	i	i	i	i
Cc1ccccc1N(C(=O)c1ccccn1)C(C(=O)NCc1ccccc1)c1ccncc1 (centres undefined)	nt	i	nt	nt	i	nt
CCc1ccccc1Nc1ccc(C(=O)O)cc1N	i	3.1µM	i	i	i	i
CCN(CC)c1cc(Cl)c2nonc2c1N	i	?	nt	i	i	i
CC(=O)/C(=N\Nc1ccc(C)cc1)N1CCOCC1	i	12µM	i	i	i	i
CC(=O)Oc1cc(OC(C)=O)c2c(=O)cc(-c3ccc(OC(C)=O)c(OC(C)=O)c3)oc2c1	i	nt	nt	i	i	i
SMILES	aGal spleen mod	GAA glycogen mod	GAA inh	GLA inh pH 4.5	N370S GC mod	GAA spleen mod
C#CCOCCOCCOCCNc1nc(N2CCN(C(=O)CCCCCCCCCCNC(=O)Cn3cc(C[C@@H](C)O)nn3)CC2)nc(N2CCN(C(=O)CCCCCCCCCCNC(=O)[C@H](CCCN=C(N)N)n3cc(C[C@@H](C)CC)nn3)CC2)n1	nt	nt	nt	nt	2.82µM	nt
Cc1cc(C)cc(N(CC(=O)Nc2ccc(C)cc2Cl)S(=O)(=O)c2c(C)[nH]c(=O)[nH]c2=O)c1	nt	i	nt	nt	0.25µM	nt
CN(C)c1ncnc2ccc(-c3ccc4c(c3)OCO4)cc12	i	nt	nt	nt	?	i
COC(=O)Nc1ccc(S(=O)(=O)Nc2ccc(O)cc2)cc1	i	32µM	i	i	i	i
CCCC[C@@H]1CN2[C@H](c3ccc(Br)cc3)[C@@H](C)CC[C@H]2C(=O)O1	i[17.5 µM]	nt	nt	nt	i[12.8 µM]	i[17.4 µM]
Cc1ccc(NS(=O)(=O)c2ccc(C(=O)N3CCOCC3)cc2)cc1	nt	nt	nt	nt	i	nt
CN(C)c1ccc(C(=C2C=CC(=[N+](C)C)C=C2)c2ccc(N(C)C)cc2)cc1	i	nt	nt	i	3.2µM	i
CN(C)c1cc(Cl)c2nonc2c1N	i	13µM	nt	i	i	i
CC1(C)CC(=O)C(c2c[nH]c3ccccc23)C(=O)C1	i	10µM	i	i	i	i
Cc1cc(OCCn2cc(/C(N)=N/O)c3ccccc32)ccc1Cl	i	18µM	i	i	?	i
CCOC(=O)CN=C1CC(C)(C)CC2=C1Sc1ncnc(N(C)C)c1N2	i	28µM	i	i	i	i
O=C1CC(N2CCN(c3ccccc3O)CC2)C(=O)N1Cc1ccccc1 (centres undefined)	i	3.1µM	i	i	i	i
COc1ccc(N(CC(=O)Nc2cc(C)ccc2C)S(=O)(=O)c2c(C)[nH]c(=O)[nH]c2=O)cc1	nt	i	nt	nt	?	nt
c1ccc(-c2nc3cnccn3c2Nc2ccc3c(c2)OCCO3)cc1	i	?	i	i	i	i
Cc1ccc(C2CC(=O)Oc3ccc(O)cc32)cc1 (centres undefined)	?	nt	nt	i	i	i
C#CCOCCOCCOCCNc1nc(N2CCN(C(=O)CCCCCCCCCCNC(=O)Cn3cc(C[C@@H](C)O)nn3)CC2)nc(N2CCN(C(=O)CCCCCCCCCCNC(=O)[C@H](CCCCN)n3cc(CCCC(=O)O)nn3)CC2)n1	nt	nt	nt	nt	i	nt
CN(C)c1nc(-c2cccnc2)nc2ccccc12	28µM	nt	nt	nt	i	i
CC(=O)OC[C@@H]1O[C@H](CCO/N=C(\C)CCN2CCCc3nc(C)c(C)cc32)C=C[C@@H]1OC(C)=O	i[17.5 µM]	nt	nt	nt	i[12.8 µM]	i[17.4 µM]
CCn1cnc2cc(NCc3cccc(OC)c3O)ccc21	i	15.7µM	i	i	i	i
C=CCNC(=S)NNc1nc(N2CCCC2)nc(N2CCCC2)n1	nt	?	nt	nt	i	nt
O=[N+]([O-])c1cccc(Cl)c1Cl	i	nt	nt	nt	i	i
Oc1ccc(/C=N/NC(=S)NCc2ccco2)cc1	i	28µM	i	i	i[12.8 µM]	i
COc1ccc(-c2nc3cc(C)ccn3c2NCc2ccc3c(c2)OCO3)cc1	i	?	?	i	i	i
COC(=O)c1c(NC(=O)COC(=O)CCNS(=O)(=O)c2ccccc2)sc(C)c1C	nt	nt	nt	nt	i	nt
c1ccc(CNc2nc(-c3ccoc3)nc3ccccc23)cc1	i	nt	nt	nt	?	i
SMILES	aGal spleen mod	GAA glycogen mod	GAA inh	GLA inh pH 4.5	N370S GC mod	GAA spleen mod
O=[N+]([O-])c1ccc(N/N=C/c2ccc[nH]2)cc1	i	7.94µM	i	i	nt	i
COC(=O)c1c(NC(=O)COC(=O)CCNS(=O)(=O)c2ccc(NC(C)=O)cc2)sc(C)c1C	nt	nt	nt	nt	8.9µM	nt
CCOc1ccc(-n2c(=O)c3c(C)c(C)sc3n(CC(=O)NCCc3ccccc3)c2=O)cc1	nt	i	nt	nt	nt	nt
CN=c1scc(-c2ccc(F)cc2)n1/N=C/c1ccc(O)c(O)c1	i	5.6µM	i	i	i	i
CCOC(=O)C1=C(c2ccccc2)N(C)C(=O)NC1c1ccc(O)c(OC)c1 (centres undefined)	i	?	i	i	i	i
CCOc1ccc(NC(=S)N(CCc2c(C)[nH]c3ccc(C)cc23)Cc2ccco2)cc1	i	35µM	i	i	i	i
